The source made the active and inactive calls.

Assay [1] can be described thus: E. coli DRC41 culture turbidity changes, primary screen, E. coli filamentation inducer project, strain DRC41, OD650, 48 h (AID 1152).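 Note: E. coli MC1000 strain DRC41 lacking acrAB efflux pump and sulA.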 Particulars: E. coli DRC41 (acrAB sulA), higher = more signal, called active from +8 up or from −8 down.
A short description of assay [2]: small-molecule binders of probe aLefty1, primary screen, biochemical, small-molecule microarray, 635/667 nm fluorescence (AID 1153).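 Note: score merges spot fluorescence with signal-to-noise ratio from the scanned slide images.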 As to conditions: higher = more signal.
Assay [3] can be described thus: PSAC antagonists in infected red cells, primary screen, cell-based, P. falciparum Indochina, OD700, 1 h (AID 1154). Particulars: P. falciparum Indochina infected RBC osmotic lysis, higher = more signal, called active from +8 up or from −8 down.
A short description of assay [4]: PSAC antagonists in infected red cells, primary screen, cell-based, P. falciparum Indochina, OD700, 2 h (AID 1155).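 Note: lysis reports solute entry through the parasite surface anion channel PSAC; channel blockers reduce lysis of infected cells.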 As to conditions: P. falciparum Indochina infected erythrocytes, osmotic lysis OD700; higher = more signal, called active from +8 up or from −8 down.
The nature of assay [5]: osmotic lysis modulators in infected erythrocytes, primary screen, PSAC antagonist project, cell-based, P. falciparum Indochina, OD700, 3 h (AID 1156). Particulars: higher = more signal, called active from +8 up or from −8 down.
A short description of assay [6]: PSAC antagonists in infected red cells, primary screen, cell-based, P. falciparum Indochina, OD700, 18 h (AID 1157). As to conditions: P. falciparum Indochina infected erythrocytes, osmotic lysis OD700, 18 h; higher = more signal, called active from +8 up or from −8 down.
Assay [7] in a line: modulators of S6 phosphorylation in cells, primary screen, cell-based, A549, cytoblot, luminescence, serum-stimulated (AID 1158).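 Note: serum-stimulated A549 lung adenocarcinoma cells; signal is phosphorylated S6 detected by cytoblot immunostaining with HRP secondary.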 Particulars: A549 phospho-S6 cytoblot, 5 h, higher = more signal.
Assay [8] concerns the target NADPH oxidase 2 (Homo sapiens) (UniProt P04839). The assay can be described thus: NOX2-dependent H2O2 signal modulators, primary screen, NOX inhibitor project, cell-based, HEK293-NOX2, PMA-stimulated, Amplex Red fluorescence (AID 1159). Note: test concentration not given here. Particulars: 45 min, higher = more signal, called active from +8 up or from −8 down.
The target of assay [9] is NADPH oxidase 4 (Homo sapiens) (UniProt Q9NPH5). The assay can be described thus: NOX4-dependent H2O2 signal modulators, primary screen, NOX inhibitor project, cell-based, HEK293-NOX4, tetracycline-induced, Amplex Red fluorescence (AID 1160). As to conditions: 45 min, higher = more signal, called active from +8 up or from −8 down.
NADPH oxidase 4 (Homo sapiens), sequence (Q9NPH5 whole entry, looked up): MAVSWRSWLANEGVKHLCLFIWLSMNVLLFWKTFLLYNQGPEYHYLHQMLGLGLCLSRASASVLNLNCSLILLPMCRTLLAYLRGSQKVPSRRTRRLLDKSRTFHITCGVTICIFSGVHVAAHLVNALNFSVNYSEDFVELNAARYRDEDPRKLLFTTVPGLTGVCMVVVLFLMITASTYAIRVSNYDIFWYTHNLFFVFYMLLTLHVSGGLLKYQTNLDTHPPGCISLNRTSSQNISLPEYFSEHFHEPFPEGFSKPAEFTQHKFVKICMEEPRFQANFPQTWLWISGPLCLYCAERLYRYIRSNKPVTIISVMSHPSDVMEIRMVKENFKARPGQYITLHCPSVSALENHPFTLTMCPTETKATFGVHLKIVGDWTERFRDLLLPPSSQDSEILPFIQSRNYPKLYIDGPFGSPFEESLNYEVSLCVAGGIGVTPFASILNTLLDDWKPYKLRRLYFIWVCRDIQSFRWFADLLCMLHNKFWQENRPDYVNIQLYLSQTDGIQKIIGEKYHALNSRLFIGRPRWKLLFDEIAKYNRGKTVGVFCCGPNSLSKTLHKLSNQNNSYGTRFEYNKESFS
The target in assay [10] is NADPH oxidase 5 (Homo sapiens) (UniProt Q96PH1). The assay can be described thus: NOX5-dependent H2O2 signal modulators, primary screen, NOX inhibitor project, cell-based, HEK293-NOX5, Amplex Red fluorescence (AID 1161). As to conditions: HEK293-NOX5, ionomycin, 45 min, higher = more signal.
NADPH oxidase 5 (Homo sapiens), sequence (Q96PH1 whole entry, looked up): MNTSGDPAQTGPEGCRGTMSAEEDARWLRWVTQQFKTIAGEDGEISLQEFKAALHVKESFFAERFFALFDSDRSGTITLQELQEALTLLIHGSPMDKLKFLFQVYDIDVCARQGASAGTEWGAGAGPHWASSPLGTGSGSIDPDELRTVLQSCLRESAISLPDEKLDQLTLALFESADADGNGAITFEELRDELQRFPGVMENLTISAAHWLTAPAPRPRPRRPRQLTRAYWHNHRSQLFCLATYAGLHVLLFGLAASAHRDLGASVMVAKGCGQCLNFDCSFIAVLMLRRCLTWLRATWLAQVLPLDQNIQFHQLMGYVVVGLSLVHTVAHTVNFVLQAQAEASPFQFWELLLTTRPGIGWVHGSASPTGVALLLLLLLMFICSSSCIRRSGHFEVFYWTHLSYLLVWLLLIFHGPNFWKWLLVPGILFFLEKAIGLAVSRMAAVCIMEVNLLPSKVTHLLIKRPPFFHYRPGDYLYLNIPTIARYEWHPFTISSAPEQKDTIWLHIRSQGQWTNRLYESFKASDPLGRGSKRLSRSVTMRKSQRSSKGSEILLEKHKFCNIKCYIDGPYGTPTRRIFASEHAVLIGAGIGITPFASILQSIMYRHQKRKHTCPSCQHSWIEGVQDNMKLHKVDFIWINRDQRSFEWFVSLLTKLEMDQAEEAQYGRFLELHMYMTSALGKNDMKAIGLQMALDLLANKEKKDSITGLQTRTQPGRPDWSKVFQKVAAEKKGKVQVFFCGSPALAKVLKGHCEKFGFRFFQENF
Assay [11] can be described thus: A549 cell viability effects, profiling panel, calcein-AM fluorescence, 48 h, basal (AID 1162). Note: test concentration not given here. As to conditions: higher = more signal.
Assay [12] in a line: adipocyte viability effects, profiling panel, cell-based, 3T3-L1 adipocytes, calcein-AM fluorescence, 48 h, basal (AID 1163). Note: test concentration not given here. Particulars: 3T3-L1 adipocytes viability, higher = more signal.
A short description of assay [13]: HepG2 cell viability effects, profiling panel, calcein-AM fluorescence, 48 h, basal (AID 1164). Note: test concentration not given here. As to conditions: higher = more signal.
The nature of assay [14]: MM1S cell viability effects, profiling panel, calcein-AM fluorescence, 48 h, basal (AID 1165).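 Note: viability of MM1S multiple myeloma cells under basal unstimulated conditions; test concentration not given here.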 Particulars: higher = more signal.
Assay [15] can be described thus: basal RPMI8226 viability, no added stimulus, profiling panel, cell-based, calcein-AM fluorescence, 48 h, PK04 Diversity Set (AID 1166).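 Note: cells grown under basal conditions without added stimulus; test concentration not given here.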 As to conditions: RPMI8226 myeloma viability, higher = more signal.
Assay [16] in a line: basal HepG2 mitochondrial membrane potential changes, profiling panel, cell-based, JC-1 fluorescence, 24 h, 100 nL compound (AID 1167). Note: test concentration not given here. Particulars: higher = more signal.
Assay [17] can be described thus: basal 3T3-L1 adipocyte mitochondrial potential changes, profiling panel, cell-based, JC-1 fluorescence, 3T3-L1 adipocytes, 24 h, 100 nL compound (AID 1168). Note: test concentration not given here. Particulars: JC-1 mitochondrial fluorescence, higher = more signal, called active from +8 up or from −8 down.
A short description of assay [18]: basal RPMI8226 mitochondrial membrane potential changes, profiling panel, cell-based, JC-1 fluorescence, 24 h, 100 nL compound (AID 1169). Note: test concentration not given here. Particulars: RPMI8226 myeloma, JC-1 mitochondrial potential fluorescence, higher = more signal.
A short description of assay [19]: basal MM1S mitochondrial membrane potential changes, profiling panel, cell-based, JC-1 fluorescence, 24 h, 100 nL compound (AID 1170). Note: test concentration not given here. Particulars: higher = more signal.
The nature of assay [20]: A549 lung cancer cell viability effects, profiling panel, resazurin fluorescence, 24 h, PK04 Diversity Set (AID 1171). Note: test concentration not given here. Particulars: higher = more signal, called active from +8 up or from −8 down. For orientation: Resazurin is reduced to fluorescent resorufin, in cell work by metabolically active cells.

NADPH oxidase 2 (Homo sapiens), sequence (P04839 whole entry, looked up): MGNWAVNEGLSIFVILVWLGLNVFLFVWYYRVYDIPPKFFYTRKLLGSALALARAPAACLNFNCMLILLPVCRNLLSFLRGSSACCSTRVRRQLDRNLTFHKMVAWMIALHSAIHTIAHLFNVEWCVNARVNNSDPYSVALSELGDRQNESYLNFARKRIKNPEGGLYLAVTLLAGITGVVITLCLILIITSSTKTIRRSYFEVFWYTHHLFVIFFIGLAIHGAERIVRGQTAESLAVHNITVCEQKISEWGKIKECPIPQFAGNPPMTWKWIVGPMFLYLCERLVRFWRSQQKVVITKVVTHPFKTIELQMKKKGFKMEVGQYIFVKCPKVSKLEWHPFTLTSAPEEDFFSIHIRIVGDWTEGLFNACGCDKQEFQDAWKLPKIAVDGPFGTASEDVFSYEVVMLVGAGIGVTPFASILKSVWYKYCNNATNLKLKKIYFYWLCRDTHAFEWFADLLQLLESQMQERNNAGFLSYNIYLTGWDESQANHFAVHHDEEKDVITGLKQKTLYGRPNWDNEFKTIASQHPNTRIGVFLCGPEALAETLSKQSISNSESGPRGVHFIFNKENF

As to `CCOC(=O)[C@H]1CC=C2CC1C(=O)N1CCC[C@@H]1[C@@H]2O[Si](C)(C)C(C)(C)C` (stereo not given in full), the z-score in [1] is -0.94 (inactive); in assay [3], 2.09 (inactive); in assay [4] it was 0.493 (inactive); in [5] it was -0.42 (inactive); in [6], 0.378 (inactive); in [7], -0.409. For the same compound, the z-score in assay [8] is 0.461 (inactive); in [9] it was -0.625 (inactive); in assay [10], -3.9; in assay [11], -1.63; in assay [12], 0.312; in assay [13] it was -1.43. Further, the z-score was -2.85 in [14]; -4.07 in [15]; -2.25 in [16]; -1.07 (inactive) in [17]; -1.06 in assay [18]; 0.167 in assay [19]. In addition, in [20], the z-score was 3.69 (inactive). This compound also returned a composite z-score in [2] of -0.471.
On to `C=CCN1C(=O)[C@@]2(O[C@@H](CCO)[C@H]([Si](C)(C)c3ccc(OC)cc3)[C@H]2C)c2cc(NC(=O)c3ccc(OC)cc3)ccc21`, for which the z-score in assay [1] was -0.0564 (inactive); in assay [3], 23.3 (active); in assay [4] it was 6.69 (inactive); in assay [5] it was 0.978 (inactive); in assay [6], 1.75 (inactive); in [7], 0.26. The z-score in assay [8] was -3.81 (inactive); in assay [9] it was -0.905 (inactive); in [10], -0.695; in assay [11] it was -0.52; in assay [12], -0.196; in assay [13] it was -4.47. Besides, the z-score in assay [14] was -2.73; in [15] it was -4.36; in assay [16], -1.69; in [17], 1.58 (inactive); in assay [18], -1.02; in [19], -1.97. Also, the z-score in assay [20] was -2.27 (inactive). The compound also returned a composite z-score in [2] of -0.147.
As for `O=C1O[C@H](c2ccccc2)[C@H](c2ccccc2)N2[C@H]1[C@@H](C(=O)Nc1nc3ccccc3s1)[C@]1(C(=O)Nc3ccc(C#CC4(O)CCCCCC4)cc31)[C@H]2c1ccc(OCCO)cc1`, the z-score in [1] is -0.558 (inactive); in assay [3], 3.28 (inactive); in assay [4], 1.58 (inactive); in assay [5], 0.501 (inactive); in assay [6], 1.67 (inactive); in assay [7], -0.239. Further, the z-score is 0.286 (inactive) in assay [8]; 0.11 (inactive) in [9]; -0.0468 in assay [10]; -0.128 in assay [11]; 1.45 in assay [12]; -0.318 in assay [13]. Also, the z-score was -1.89 in [14]; -2 in assay [15]; -3.77 in assay [16]; -0.727 (inactive) in assay [17]; -1.22 in [18]; -1.41 in assay [19]. In [20], the z-score is 0.634 (inactive). The compound also had a composite z-score in [2] of 0.338.
As for `COCCOC(=O)N1C(=O)[C@@]2(c3cc(C#Cc4ccc(OC)cc4)ccc31)[C@H](C(=O)N1CCCCCCC1)[C@H]1C(=O)O[C@H](c3ccccc3)[C@H](c3ccccc3)N1[C@@H]2c1ccc(OCCO)cc1`, the z-score in assay [1] was 2.43 (inactive); in [3] it was 7.28 (inactive); in [4], 1.09 (inactive); in [5], 0.478 (inactive); in [6] it was 0.442 (inactive); in assay [7], 1.93. For the same compound, the z-score in assay [8] was 0.453 (inactive); in assay [9], 0.266 (inactive); in [10] it was -0.169; in [11], 1.36; in assay [12], 1.96; in [13] it was 0.638. Further, the z-score in [14] was -1.36; in assay [15], 0.809; in [16], 0.162; in assay [17], -6.15 (inactive); in [18], -0.19; in assay [19], -0.987. The z-score in assay [20] is 1.62 (inactive). Besides, in assay [2], the composite z-score was determined as 2.36.
As to `COC(=O)[C@@]1(Cc2ccc(F)cc2)[C@H]2c3cc(C(=O)N4CCCC4)n(Cc4cc(C)n(C)n4)c3C[C@H]2CN1C(=O)c1ccccc1`, the z-score in assay [1] is -0.859 (inactive); in assay [3] it was 2.02 (inactive); in assay [4], 0.0953 (inactive); in assay [5] it was 0.424 (inactive); in assay [6], 0.742 (inactive); in assay [7] it was -0.301. Besides, the z-score in [8] is 1.16 (inactive); in assay [9], 0.368 (inactive); in assay [10] it was -0.196; in assay [11], -0.553; in assay [12] it was -0.0099; in assay [13], 0.499. In addition, the z-score is -0.391 in assay [14]; -0.382 in [15]; 2.16 in assay [16]; -1.13 (inactive) in [17]; -0.0438 in [18]; -0.461 in [19]. For the same compound, the z-score in [20] was -0.156 (inactive). The compound also returned a composite z-score in assay [2] of 0.291.
With `CCOc1cc(C(O)C2C=CC3C(=O)N(c4ccccc4)C(=O)C3N2Nc2ccccc2)ccc1O` (stereo not given), the z-score in [1] was -0.39 (inactive); in [3], 6.39 (inactive); in assay [4] it was 1.31 (inactive); in [5], -0.343 (inactive); in assay [6], 0.949 (inactive); in [7] it was -0.883. In addition, the z-score in assay [8] is -1.19 (inactive); in assay [9] it was -1.37 (inactive); in [10], -2.34; in assay [11], -0.0398; in assay [12], -1.24; in assay [13], 0.992. In addition, the z-score in assay [14] was -3.04; in assay [15], 0.461; in [16], -1.32; in assay [17], -2.33 (inactive); in assay [18] it was 0.279; in [19], -0.817. The z-score in [20] was 0.314 (inactive). Further, the composite z-score in assay [2] is -0.103.
On to `O=C1C2C=CC(C(O)C3CCCCC3)N(Nc3ccc([N+](=O)[O-])cc3)C2C(=O)N1c1ccccc1` (stereo not given), for which the z-score in assay [1] is -1.13 (inactive); in assay [3] it was 21.3 (active); in [4], 4.73 (inactive); in [5], 4.92 (inactive); in assay [6], 1.42 (inactive); in assay [7] it was -0.185. Besides, the z-score in assay [8] was -1.03 (inactive); in assay [9] it was -3.38 (inactive); in assay [10], -4.06; in [11] it was -0.0334; in assay [12], 0.652; in assay [13], -0.0914. The z-score in assay [14] is -0.157; in assay [15], -1.24; in [16], -0.876; in [17], -2.66 (inactive); in assay [18], -0.143; in [19] it was 0.507. Also, in assay [20], the z-score was -1.06 (inactive). Further, the composite z-score in assay [2] is 0.455.
As to `C[C@]1(C(=O)NC2CC2)c2ccccc2C(=O)N(Cc2cc(C(F)(F)F)cc(C(F)(F)F)c2)[C@H]1c1ccc(CO)cc1`, the z-score in assay [1] is 1.4 (inactive); in assay [3] it was 7.52 (inactive); in assay [4], 1.18 (inactive); in assay [5], 1.26 (inactive); in [6], 0.599 (inactive); in assay [7] it was 0.049. Moreover, the z-score in assay [8] was -1.25 (inactive); in [9] it was 0.222 (inactive); in [10] it was 1.06; in assay [11] it was 1.34; in assay [12] it was 0.254; in assay [13], 1.44. Moreover, the z-score in assay [14] was 0.274; in assay [15] it was 0.56; in assay [16], 2.04; in assay [17], -0.0278 (inactive); in assay [18], -0.105; in [19] it was -0.262. The z-score in [20] was 0.89 (inactive). This compound also displayed a composite z-score in assay [2] of 0.0278.

The values above are taken from PubChem BioAssay.
